Targets with a hit are over-represented here; the source holds about 8,800 in all. About 0.5% of all pairs of compound and target were hits.
Assays:
Experiment in all cases: log2 fold change, soluble protein after heating vs DMSO (PISA); higher = thermal stabilisation; K562 lysate, 10 uM; active = over 0.2 and 3.5 SD of the protein, either way, in both replicates (recomputed)
[1] = compound: C1=CC2=NC=CN=C2C=C1/C=C/3\C(=O)NC(=O)S3
In short: (§1)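 Log-two fold change in thermal stability relative to solvent controls is reported from duplicates. For each sample, crude K562 extract from dounce-homogenised pellets in PBS pH 7.4 with 1 mM MgCl2, at 1 mg/mL protein, was treated with 10 μM compound for 30 min. Aliquots heated for 3 min across 48°C-58°C were pooled, brought to 0.5% NP-40 at 4°C and cleared at 21,000xg for 90 min. The supernatant was quantified by TMTpro 16plex LC-MS/MS with channel sums equalised.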

[2] = compound: C=CC(=O)N1CCC[C@@H](n2nc(-c3ccc(Oc4ccccc4)cc3)c3c(N)ncnc32)C1 [ibrutinib]
In short: as §1

[3] = compound: CC1=C(C(CC(=O)N1)C2=CC=C(C=C2)C(F)(F)F)C(=O)NC3=C(C=C4C(=C3)C=NN4)F
In short: as §1

[4] = compound: CC1=C(C2=C(C=C1)C(=O)C3=CC=CC=C3N2CCCN)C
In short: as §1

[5] = compound: C#Cc1cccc(Nc2ncnc3cc(OCCOC)c(OCCOC)cc23)c1 [erlotinib]
In short: as §1

[6] = compound: C/C(=N\NC(=O)C1=CC(=CC=C1)S(=O)(=O)N2CCOCC2)/C3=C(C=CC(=C3)Cl)O
In short: as §1

[7] = compound: C1=CC(=CC=C1C2=NC3=C(N2)C=C(C=C3)C(=O)N)OC4=CC=C(C=C4)Cl
In short: as §1

[8] = compound: C1=CC2=C(C=CC(=C2)/C=C\3/C(=O)NC(=NCC4=CC=CS4)S3)N=C1
In short: as §1

[9] = compound: C1=CC=C(C=C1)C2=NC(=C(N2)C3=CC=NC=C3)C4=CC(=C(C=C4)Cl)O
In short: as §1

[10] = compound: C1=CC=C2C(=C1)C3=NNC4=CC=CC(=C43)C2=O
In short: as §1

[11] = compound: C1COCCN1CCN2C3=CC=CC=C3N=C2NC(=O)C4=CC(=CC=C4)[N+](=O)[O-] [IRAK-1-4 Inhibitor I]
In short: as §1

[12] = compound: CC(=O)c1cnc2ccc(-c3cc(Cl)c(O)c(Cl)c3)nc2c1N[C@H]1CC[C@H](CN(C)C)CC1
In short: as §1

[13] = compound: CC(C)(C)Cn1c(N)nc2ccc(-c3[nH]c(C(C)(C)C)nc3-c3ccc(F)cc3)nc21 [ralimetinib]
In short: as §1

[14] = compound: CC(C)(O)CC(=O)NCCn1ccc2ncnc(Nc3ccc(Oc4cccc(C(F)(F)F)c4)c(Cl)c3)c21
In short: as §1

[15] = compound: CC(C)C1=C2N=C(C=C(N2N=C1)NCC3=CC=CC=C3)NCCCCCCN
In short: as §1

[16] = compound: CC1=C(C=C(C=C1)NC(=O)C2=CC(=CC=C2)C(C)(C)C#N)NC3=CC4=C(C=C3)N=CN(C4=O)C
In short: as §1

[17] = compound: CC1=C(C=C(C=C1)NC(=O)C2=CC(=CC=C2)N(C)C)NC(=O)C3=CC=C(C=C3)O
In short: as §1

[18] = compound: CC1=CC=C(C=C1)SC2=C3C=C(SC3=CN=C2)C(=O)N
In short: as §1

[19] = compound: C1CCN(C1)C(=O)NC2=CC=CC(=C2)NC3=NC=C(C(=N3)NCCC4=CN=CN4)Br
In short: as §1

[20] = compound: C1CN(CCC1(CC2=CC=C(C=C2)Cl)N)C3=NC=NC4=C3C=CN4
In short: as §1

Measured: log2 fold change

ACVR1 (UniProt Q04771)
Sequence of UniProt Q04771 (Q04771 whole entry, looked up): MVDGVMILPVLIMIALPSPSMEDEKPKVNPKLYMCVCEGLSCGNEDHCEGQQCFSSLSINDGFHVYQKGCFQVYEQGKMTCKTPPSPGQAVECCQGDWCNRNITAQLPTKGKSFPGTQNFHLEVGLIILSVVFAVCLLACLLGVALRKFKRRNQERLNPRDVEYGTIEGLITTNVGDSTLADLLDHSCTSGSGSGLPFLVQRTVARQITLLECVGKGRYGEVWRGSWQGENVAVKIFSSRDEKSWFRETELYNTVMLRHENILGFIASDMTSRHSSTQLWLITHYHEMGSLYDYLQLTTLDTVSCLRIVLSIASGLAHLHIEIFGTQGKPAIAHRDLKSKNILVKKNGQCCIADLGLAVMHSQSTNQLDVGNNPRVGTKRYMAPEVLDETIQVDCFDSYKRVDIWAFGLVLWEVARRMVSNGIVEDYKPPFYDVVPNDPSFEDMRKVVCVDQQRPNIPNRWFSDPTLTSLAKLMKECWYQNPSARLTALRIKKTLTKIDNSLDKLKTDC
inactive: [1] 0.074 | [2] -0.047 | [3] -0.152 | [4] -0.02

ANXA13 isoform 2 (UniProt P27216)
Sequence of UniProt P27216 (P27216 whole entry, looked up): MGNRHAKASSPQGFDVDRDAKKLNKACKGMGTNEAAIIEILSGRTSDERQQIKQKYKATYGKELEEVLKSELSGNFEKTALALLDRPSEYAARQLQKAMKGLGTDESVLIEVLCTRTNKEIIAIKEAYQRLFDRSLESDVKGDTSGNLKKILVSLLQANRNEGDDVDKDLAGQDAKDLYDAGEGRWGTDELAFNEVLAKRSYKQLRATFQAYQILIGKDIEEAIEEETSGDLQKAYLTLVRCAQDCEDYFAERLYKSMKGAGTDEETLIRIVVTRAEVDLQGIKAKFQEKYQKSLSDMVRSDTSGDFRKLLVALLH
inactive: [5] -0.078 | [6] 0.111 | [7] -0.121 | [8] -0.019 | [1] -0.083 | [9] -0.029 | [10] 0.029 | [11] -0.174 | [2] 0.051 | [12] 0.092 | [13] 0.022 | [14] 0.169 | [15] -0.057 | [3] -0.034 | [4] 0.062 | [16] 0.053 | [17] -0.001 | [18] 0.06

AIF1L (UniProt Q9BQI0)
Sequence of UniProt Q9BQI0 (Q9BQI0 whole entry, looked up): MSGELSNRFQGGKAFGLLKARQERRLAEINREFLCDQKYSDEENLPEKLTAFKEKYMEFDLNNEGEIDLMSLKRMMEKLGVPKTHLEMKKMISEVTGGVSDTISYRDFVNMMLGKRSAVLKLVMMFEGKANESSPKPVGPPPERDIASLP
inactive: [5] -0.035 | [7] -0.008 | [1] -0.014 | [9] 0.012 | [19] 0.329 | [20] -0.008 | [11] -0.049 | [2] 0.169 | [12] 0.032 | [13] 0.029 | [14] -0.003 | [15] -0.105 | [3] -0.012 | [4] 0.159 | [16] -0.014 | [17] -0.005 | [18] -0.013

ACTG1 (UniProt K7EM38)
inactive: [19] -0.162 | [20] -0.155 | [12] -0.044 | [18] 0.152

ANKRD30A (UniProt Q9BXX3)
Sequence of UniProt Q9BXX3 (Q9BXX3 whole entry, looked up): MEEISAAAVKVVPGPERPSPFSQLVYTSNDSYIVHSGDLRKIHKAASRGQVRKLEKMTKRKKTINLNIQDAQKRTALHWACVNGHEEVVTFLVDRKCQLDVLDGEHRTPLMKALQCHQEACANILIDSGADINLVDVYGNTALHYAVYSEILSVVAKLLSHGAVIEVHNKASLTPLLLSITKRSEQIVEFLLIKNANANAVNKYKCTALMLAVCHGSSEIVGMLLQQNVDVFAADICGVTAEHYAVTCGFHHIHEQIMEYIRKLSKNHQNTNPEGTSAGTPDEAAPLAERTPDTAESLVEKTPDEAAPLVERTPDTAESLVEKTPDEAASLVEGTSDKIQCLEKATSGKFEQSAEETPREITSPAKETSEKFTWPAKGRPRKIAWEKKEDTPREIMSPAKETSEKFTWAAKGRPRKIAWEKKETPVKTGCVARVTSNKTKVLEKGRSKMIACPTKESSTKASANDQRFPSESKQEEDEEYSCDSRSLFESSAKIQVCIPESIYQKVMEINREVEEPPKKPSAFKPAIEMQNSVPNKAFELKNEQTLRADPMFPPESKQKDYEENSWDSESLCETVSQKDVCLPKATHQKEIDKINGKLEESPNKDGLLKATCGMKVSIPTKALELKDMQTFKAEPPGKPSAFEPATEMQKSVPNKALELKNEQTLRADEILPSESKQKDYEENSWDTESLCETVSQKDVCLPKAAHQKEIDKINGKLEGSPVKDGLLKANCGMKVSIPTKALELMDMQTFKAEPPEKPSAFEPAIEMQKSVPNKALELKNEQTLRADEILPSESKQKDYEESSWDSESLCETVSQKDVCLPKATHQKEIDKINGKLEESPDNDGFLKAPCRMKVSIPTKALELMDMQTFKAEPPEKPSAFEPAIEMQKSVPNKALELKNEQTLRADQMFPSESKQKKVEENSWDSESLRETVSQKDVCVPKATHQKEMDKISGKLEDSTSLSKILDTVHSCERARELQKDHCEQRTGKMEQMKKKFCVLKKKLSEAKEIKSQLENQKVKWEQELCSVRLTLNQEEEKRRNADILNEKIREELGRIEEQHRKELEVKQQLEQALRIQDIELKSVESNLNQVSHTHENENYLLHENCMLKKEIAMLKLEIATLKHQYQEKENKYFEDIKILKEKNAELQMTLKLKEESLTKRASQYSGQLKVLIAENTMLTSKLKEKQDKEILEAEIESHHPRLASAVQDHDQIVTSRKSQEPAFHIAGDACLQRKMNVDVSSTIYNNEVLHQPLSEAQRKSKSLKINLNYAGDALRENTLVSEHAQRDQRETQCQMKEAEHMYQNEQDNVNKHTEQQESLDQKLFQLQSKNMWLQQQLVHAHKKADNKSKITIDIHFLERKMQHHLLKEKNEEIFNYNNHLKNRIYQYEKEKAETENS
inactive: [1] 0.035 | [9] -0.06 | [19] 0.415 | [20] 0.144 | [11] -0.176 | [2] -0.01 | [12] 0.77 | [13] 0.014 | [14] 0.088 | [3] 0.007 | [4] 0.038 | [16] -0.088 | [17] 0.077 | [18] -0.177

ALG3 (UniProt Q92685)
Sequence of UniProt Q92685 (Q92685 whole entry, looked up): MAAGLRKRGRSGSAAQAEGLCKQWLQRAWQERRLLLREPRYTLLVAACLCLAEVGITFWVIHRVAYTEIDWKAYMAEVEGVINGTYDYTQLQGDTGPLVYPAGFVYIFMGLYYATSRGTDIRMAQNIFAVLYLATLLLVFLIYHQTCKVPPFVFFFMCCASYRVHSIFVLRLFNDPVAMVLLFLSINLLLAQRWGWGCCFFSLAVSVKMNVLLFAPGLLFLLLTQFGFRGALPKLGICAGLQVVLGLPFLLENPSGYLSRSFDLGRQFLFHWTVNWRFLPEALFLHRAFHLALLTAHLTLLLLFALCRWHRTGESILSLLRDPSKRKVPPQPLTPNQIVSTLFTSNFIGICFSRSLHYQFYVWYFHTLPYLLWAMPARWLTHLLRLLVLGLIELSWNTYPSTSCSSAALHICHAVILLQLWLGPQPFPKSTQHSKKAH
inactive: [5] 0.19 | [6] -0.117 | [7] -0.12 | [8] -0.037 | [1] 0.056 | [9] -0.016 | [10] -0.182 | [19] -0.103 | [20] -0.037 | [11] 0.019 | [2] -0.163 | [12] 0.03 | [13] -0.007 | [14] -0.032 | [15] -0.278 | [4] 0.014 | [16] -0.024 | [17] 0.042 | [18] 0.03

AGGF1 (UniProt Q8N302)
Sequence of UniProt Q8N302 (Q8N302 whole entry, looked up): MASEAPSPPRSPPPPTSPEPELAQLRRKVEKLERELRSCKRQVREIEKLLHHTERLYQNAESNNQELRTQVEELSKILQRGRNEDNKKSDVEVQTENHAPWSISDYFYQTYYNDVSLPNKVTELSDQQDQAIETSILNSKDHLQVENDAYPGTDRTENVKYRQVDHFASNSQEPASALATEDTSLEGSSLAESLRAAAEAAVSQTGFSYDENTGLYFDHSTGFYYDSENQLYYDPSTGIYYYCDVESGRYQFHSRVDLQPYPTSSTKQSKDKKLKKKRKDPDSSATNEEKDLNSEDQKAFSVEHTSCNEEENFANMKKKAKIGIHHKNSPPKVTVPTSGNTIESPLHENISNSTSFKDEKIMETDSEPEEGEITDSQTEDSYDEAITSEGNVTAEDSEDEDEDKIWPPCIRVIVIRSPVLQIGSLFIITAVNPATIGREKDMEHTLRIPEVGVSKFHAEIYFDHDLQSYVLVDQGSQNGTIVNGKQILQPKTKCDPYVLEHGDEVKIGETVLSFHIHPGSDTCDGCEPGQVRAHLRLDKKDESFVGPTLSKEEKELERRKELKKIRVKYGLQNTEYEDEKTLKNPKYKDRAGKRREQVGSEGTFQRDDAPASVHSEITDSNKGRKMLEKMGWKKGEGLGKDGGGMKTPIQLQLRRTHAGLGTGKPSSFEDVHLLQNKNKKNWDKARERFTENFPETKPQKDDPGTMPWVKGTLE
inactive: [5] -0.015 | [6] -0.056 | [7] 0.054 | [8] -0.19 | [1] -0.077 | [9] 0.018 | [10] 0.057 | [19] -0.038 | [20] -0.022 | [11] 0.023 | [2] 0.034 | [12] 0.077 | [13] -0.014 | [14] -0.023 | [15] -0.017 | [3] -0.011 | [16] 0.034 | [17] -0.04 | [18] -0.341

Reference: the supplement of paper PMC10849652
